PubChem BioAssay AID1645858 (Buhrlage Lab, Dana-Farber Cancer Institute and Novartis …, 2021)
The campaign covered roughly 47,000 compounds. About 330 (0.7%) were called active. Shown is part of a subset that was picked to be rich in actives. Values without a mark were called inactive. Rule as the data show it: active = inhibition above about 30%; inactive = the rest.

Target: OTU domain-containing protein 3 (Homo sapiens) (UniProt Q5T2D3)
Experiment: blocks human OTUD3 ubiquitin-rhodamine cleavage (AID 1645858)
Settings: purified OTUD3, Ub-rhodamine fluorescence, 2 h; at 25 µM; active compounds read high

Chain of OTU domain-containing protein 3 (Homo sapiens) (Q5T2D3 whole entry, looked up, the tested form may be a part): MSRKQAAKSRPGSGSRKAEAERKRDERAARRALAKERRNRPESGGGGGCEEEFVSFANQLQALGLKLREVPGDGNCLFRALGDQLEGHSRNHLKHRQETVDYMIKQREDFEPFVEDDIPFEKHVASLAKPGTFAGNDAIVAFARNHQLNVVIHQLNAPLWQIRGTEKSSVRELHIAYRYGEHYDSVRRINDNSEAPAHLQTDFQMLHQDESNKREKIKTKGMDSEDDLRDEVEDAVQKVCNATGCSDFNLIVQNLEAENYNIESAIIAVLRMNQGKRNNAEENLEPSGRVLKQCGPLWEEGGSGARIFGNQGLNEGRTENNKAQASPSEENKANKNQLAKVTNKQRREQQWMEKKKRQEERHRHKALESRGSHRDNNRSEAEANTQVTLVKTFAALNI

| SMILES | inhibition |
| --- | --- |
| O=C(NCCc1ccccc1)c1ccc2c(=O)n(Cc3ccco3)c(=O)n(Cc3cccc([N+](=O)[O-])c3)c2c1 | 36.8% (active) |
| O=C1NC2(CCN(C(=O)NCc3ccccc3)CC2)Nc2c(Cl)cccc21 | -5.72% |
| Cc1c(Cl)ccc2sc(N(Cc3ccncc3)C(=O)c3ccco3)nc12 | -4.28% |
| COc1ccc(-c2ocnc2C(=O)NCc2ccc(OC)c(OC)c2)cc1 | -9.98% |
| CC(C)=CCc1cc(O)ccc1O | -3.32% |
| Cc1cccc(-c2nnc(-c3cccc(S(=O)(=O)N4CCCC4)c3)o2)c1 | 10.7% |
| CCCCC1CCC(C(=O)N2CCC(C3(C)NC(=O)NC3=O)CC2)CC1 (stereo unspecified) | 5.45% |
| O=C(NCc1ccc(F)cc1)C1CCc2nc(N3CCCCC3)ncc2C1 (stereo unspecified) | 1.53% |
| COc1ccccc1CCN[C@H]1CS(=O)(=O)C[C@@H]1S(=O)(=O)c1ccccc1 | 2.36% |
| COc1ccccc1C(=O)Nc1ccc(N(c2ccccc2)C(C)C)cc1 | 2.72% |
| CCCCCCSc1ncnc2c1sc1nc(-c3ccccc3)c3c(c12)CC(C)(C)OC3 | -6.83% |
| CCn1nccc1C1CCCN1C(=O)C12CC3CC(CC(C3)C1)C2 (stereo unspecified) | -2.13% |
| COc1cc(OC)cc(-c2nnc(NC(=O)c3ccc([N+](=O)[O-])o3)o2)c1 | 40.4% (active) |
| COC(=O)c1ccc(CN(C)C(=O)c2ccc(-c3nnc(-c4ccccc4)o3)cc2)cc1 | -0.482% |
| COc1ccccc1N1CCN(C(=O)CSCc2ccccc2C)CC1 | -10.5% |
| O=C(NCc1cccnc1)C1CCN(c2cnc(N3CCCCCC3)nc2)CC1 | -16.6% |
| O=C(Cn1cnc2ccccc21)N1CC(c2nc(-c3ccncc3)no2)C1 | -2.15% |
| Cc1ccc(NC(=O)N2CCCC2c2cc(C)on2)c(Cl)c1 (stereo unspecified) | -2.99% |
| Cc1cnc2nc3c(cc2c1)CN(S(=O)(=O)c1cc(F)ccc1C)CC3 | -230% |
| CC(C)c1ncc(CN2CCC3(CC2)CN(S(C)(=O)=O)Cc2ccccc2O3)cn1 | -4.5% |
| NS(=O)(=O)c1ccc(NS(=O)(=O)c2ccc(NC(=O)c3ccccc3)cc2)cc1 | 4.22% |
| Cc1nc(NC(=O)c2ccc(F)cc2Cl)sc1-c1ccccc1 | -3.32% |
| Cc1cc(C)n(CCCNS(=O)(=O)c2ccc(C(C)(C)C)cc2)n1 | -3.74% |
| CC(C)NC(=O)c1cccc(-c2noc(-c3ccccc3Br)n2)c1 | 0.0532% |
| CC(C)C(NS(=O)(=O)c1ccccc1)C(=O)OCC(=O)Nc1cc([N+](=O)[O-])ccc1F (stereo unspecified) | 6.16% |
| CN(C(=O)COc1ccc(C(N)=O)cc1)C1CCCCC1 | -6.97% |
